From PMC5540273 (PLoS ONE, 2017)

system: CDKL2; conditions: concentration: 1 μM, replicates: in singlicate; n = 1
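Note: KINOMEscan kinase panel screen.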

SMILES	%Inh
COc1cc2nccc(Nc3ccc(NC(=O)c4ccc(C)cc4)c(O)c3)c2cc1OC.Cl [GW440132]	13%
Nc1ncnc2[nH]c(-c3ccccc3)nc12 [AH5015]	32%
Cl.NC(=O)c1cccc(Nc2nccc(Nc3ccc(Oc4cccc(Cl)c4)c(Cl)c3)n2)c1 [GW659008]	23%
COC(=O)c1c(-c2ccccc2)c2cc(OC)ccc2c(=O)n1Cc1ccccc1	13%
CN(C)CCN(C)C(=O)c1cc(-c2ccncc2)c(-c2ccc(Cl)c(O)c2)o1.Cl.Cl [SB-710397]	20%
CS(=O)(=O)c1ccc(-c2c(-c3ncn[nH]3)sc(N3CCOCC3)c2C#N)cc1	7%
CC(=O)Nc1nc2cnc(Nc3cc(NC(=O)c4cccc(CCC#N)c4)ccc3C)nc2s1	29%
COc1ccc(Nc2nccc(NCCNC(=O)Nc3ccccc3F)n2)cc1 [GSK1379901]	9%
CN1C(=O)C(Nc2ccc(Cl)c(C(=O)O)c2)=C(c2ccc(Cl)cc2)C1=O [SB-404290]	13%
Cn1cncc1-c1ccc2ncnc(Nc3ccc(OCc4ccccc4)cc3)c2c1 [GW320571]	19%
COc1cc2ncn(-c3cc(OCC4CCCO4)c(C(N)=O)s3)c2cc1OC (centres unmarked) [GSK204607]	1%
COc1ccccc1-c1ccc2c(NC(=O)C3CC3)n[nH]c2n1 [SB-711239]	23%
Cc1c(Cn2ccn3c(=O)cc(N4CCOCC4)nc23)cccc1C(F)(F)F [GSK2289044]	10%
Cc1ccc(NC(=O)Nc2cccc(Cl)c2)cc1-c1ccc(C(=O)Nc2ccncc2)cc1 [GSK1398468]	52%
Cl.Oc1ccc(-c2nc(-c3ccccc3)[nH]c2-c2ccncc2)cc1 [SB-428218]	32%
C[C@@H]1CCCCN1c1cc(-c2ccc3c(N)n[nH]c3c2)nc(N)n1 [GSK2258759]	6%
COC(=O)c1c(-c2ccccc2)c2cc(C(=O)O)ccc2c(=O)n1Cc1ccccc1	6%
Cc1cccc(-c2nc(Nc3ccc4[nH]ncc4c3)c3ccccc3n2)n1 [GW857175]	7%

SMILES	%Inh
Nc1nc(-c2nccs2)c(-c2ccnc3ccccc23)s1 [GW693542]	26%
Cc1c(O)cccc1Nc1ccnc2ccc(C(F)(F)F)cc12.Cl [GW466413]	5%
O=C(Nc1ccc2c(c1)OCO2)NC1CCN(c2ccnc(Nc3ccc(F)cc3)n2)C1 (centres unmarked) [GSK1379724]	49%
Cc1ccccc1-n1cnc2c(N)ncnc21 [SKF-97510]	0%
Cc1ccc(C(=O)Nc2ccc(Nc3ccnc4cc(-c5ccccn5)ccc34)cc2O)cc1.Cl [GW440146]	18%
COc1ccc(Nc2nccc(-c3cccc(NC(=O)c4cc5cc(F)ccc5[nH]4)c3)n2)cc1 [GSK1229782]	30%
COc1cccc(-c2cc(-c3c[nH]nc3-c3ccccn3)ccn2)c1 [GW680338]	0%
Cc1cccc(-c2nc(-c3ccc(S(C)(=O)=O)cc3)sc2-c2ccnc(NCCc3ccccc3)c2)c1	13%
Clc1cc(Cl)cc(Nc2ccnc(Nc3cc(Cl)cc(Cl)c3)n2)c1 [GSK175726]	32%
O=C(Nc1n[nH]c2nc(-c3nccs3)c(Br)cc12)C1CC1 [SB-742251]	92.3%
O=C(Nc1n[nH]c2cc(-c3cccc(F)c3F)ccc12)C1CC1 [SB-733894]	95%
Cc1nnc(-c2ccc3occ(-c4ccc(S(C)=O)cc4)c3c2)[nH]1 (centres unmarked)	0%
Cc1cccc(-c2nc(C)cc(Nc3ccncc3)n2)n1 [GSK257997]	0%
NC(=O)c1nnc2ccccc2c1N	1%
O=c1cc(N2CCOCC2)nc2n(Cc3cccc(Cl)c3Cl)ccn12 [GSK2286295]	7%
CS(=O)(=O)c1ccc(-c2nc3n(c2-c2ccncc2)CCC3)cc1 [SKF-105942]	17%
COc1ccc(C2=C(Nc3cccc(C(=O)O)c3)C(=O)NC2=O)cc1 [SB-390765]	37%

system: CDKL3; conditions: concentration: 1 μM, replicates: in singlicate; n = 1

SMILES	%Inh
COc1cc2nccc(Nc3ccc(NC(=O)c4ccc(C)cc4)c(O)c3)c2cc1OC.Cl [GW440132]	0%
Nc1ncnc2[nH]c(-c3ccccc3)nc12 [AH5015]	0%
Cl.NC(=O)c1cccc(Nc2nccc(Nc3ccc(Oc4cccc(Cl)c4)c(Cl)c3)n2)c1 [GW659008]	0%
COC(=O)c1c(-c2ccccc2)c2cc(OC)ccc2c(=O)n1Cc1ccccc1	12%
CN(C)CCN(C)C(=O)c1cc(-c2ccncc2)c(-c2ccc(Cl)c(O)c2)o1.Cl.Cl [SB-710397]	0%
CS(=O)(=O)c1ccc(-c2c(-c3ncn[nH]3)sc(N3CCOCC3)c2C#N)cc1	13%
CC(=O)Nc1nc2cnc(Nc3cc(NC(=O)c4cccc(CCC#N)c4)ccc3C)nc2s1	0%
COc1ccc(Nc2nccc(NCCNC(=O)Nc3ccccc3F)n2)cc1 [GSK1379901]	0%
CN1C(=O)C(Nc2ccc(Cl)c(C(=O)O)c2)=C(c2ccc(Cl)cc2)C1=O [SB-404290]	0%
Cn1cncc1-c1ccc2ncnc(Nc3ccc(OCc4ccccc4)cc3)c2c1 [GW320571]	0%
COc1cc2ncn(-c3cc(OCC4CCCO4)c(C(N)=O)s3)c2cc1OC (centres unmarked) [GSK204607]	0%
COc1ccccc1-c1ccc2c(NC(=O)C3CC3)n[nH]c2n1 [SB-711239]	20%
CSc1nn2c(=O)cc(N3CCOCC3)nc2n1Cc1cccc(C(F)(F)F)c1C [GSK2363608]	0%
Cc1c(Cn2ccn3c(=O)cc(N4CCOCC4)nc23)cccc1C(F)(F)F [GSK2289044]	0%
Cc1ccc(NC(=O)Nc2cccc(Cl)c2)cc1-c1ccc(C(=O)Nc2ccncc2)cc1 [GSK1398468]	0%
Cl.Oc1ccc(-c2nc(-c3ccccc3)[nH]c2-c2ccncc2)cc1 [SB-428218]	0%
C[C@@H]1CCCCN1c1cc(-c2ccc3c(N)n[nH]c3c2)nc(N)n1 [GSK2258759]	0%
COC(=O)c1c(-c2ccccc2)c2cc(C(=O)O)ccc2c(=O)n1Cc1ccccc1	4%

SMILES	%Inh
Cc1cccc(-c2nc(Nc3ccc4[nH]ncc4c3)c3ccccc3n2)n1 [GW857175]	4%
Nc1nc(-c2nccs2)c(-c2ccnc3ccccc23)s1 [GW693542]	0%
Cc1c(O)cccc1Nc1ccnc2ccc(C(F)(F)F)cc12.Cl [GW466413]	0%
O=C(Nc1ccc2c(c1)OCO2)NC1CCN(c2ccnc(Nc3ccc(F)cc3)n2)C1 (centres unmarked) [GSK1379724]	0%
Cc1ccccc1-n1cnc2c(N)ncnc21 [SKF-97510]	39%
Cc1ccc(C(=O)Nc2ccc(Nc3ccnc4cc(-c5ccccn5)ccc34)cc2O)cc1.Cl [GW440146]	0%
COc1ccc(Nc2nccc(-c3cccc(NC(=O)c4cc5cc(F)ccc5[nH]4)c3)n2)cc1 [GSK1229782]	0%
COc1cccc(-c2cc(-c3c[nH]nc3-c3ccccn3)ccn2)c1 [GW680338]	23%
Cc1cccc(-c2nc(-c3ccc(S(C)(=O)=O)cc3)sc2-c2ccnc(NCCc3ccccc3)c2)c1	10%
Clc1cc(Cl)cc(Nc2ccnc(Nc3cc(Cl)cc(Cl)c3)n2)c1 [GSK175726]	0%
O=C(Nc1n[nH]c2nc(-c3nccs3)c(Br)cc12)C1CC1 [SB-742251]	0%
O=C(Nc1n[nH]c2cc(-c3cccc(F)c3F)ccc12)C1CC1 [SB-733894]	48%
Cc1nnc(-c2ccc3occ(-c4ccc(S(C)=O)cc4)c3c2)[nH]1 (centres unmarked)	0%
Cc1cccc(-c2nc(C)cc(Nc3ccncc3)n2)n1 [GSK257997]	0%
NC(=O)c1nnc2ccccc2c1N	17%
O=c1cc(N2CCOCC2)nc2n(Cc3cccc(Cl)c3Cl)ccn12 [GSK2286295]	0%
CS(=O)(=O)c1ccc(-c2nc3n(c2-c2ccncc2)CCC3)cc1 [SKF-105942]	0%
COc1ccc(C2=C(Nc3cccc(C(=O)O)c3)C(=O)NC2=O)cc1 [SB-390765]	0%
